DRV1 agonist: qHTS for Agonists of Human Resolvin D1 Receptor DRV1 | activation, % at 76.9 µM | AID 1346428, 2018 | actives 2.5% (n = 48,000) | CHO-K1 GPR32 beta-arrestin PathHunter luminescence, 90 min; zero percent set by DMSO-only wells | Probable G-protein coupled receptor 32 (Homo sapiens), O75388;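 active = activation of at least 60% and not above a set upper limit, about 1 call in 100 departs from these limits; inconclusive = activation of 40% to 60%, or above that upper limit; inactive = activation under 40%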
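Agonism was scored as beta-arrestin recruitment to ProLink-fused GPR32 in stably transfected CHO-K1 cells, giving a chemiluminescent beta-Gal signal; compounds were incubated 90 min at 37 °C.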
B2AR arrestin ag: qHTS assay of beta-arrestin-biased ligands of beta2-adrenergic receptor: NCGC Sytravon Library Screen; HTLA Tango cells, beta-arrestin recruitment, luciferase luminescence, 18 h; Potency, µM (highest dose often 46.1 µM), hits mostly activators; 44,000 tested, under 10 active; AID 1347077, 2019
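Ligand-induced beta-arrestin recruitment to recombinant beta2-AR is measured via a tTA-driven luciferase reporter in Tango cells after 18 hr compound exposure at 37 degrees C. Concentrations span up to 46 microM.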
TSG101-PTAP inh: qHTS Validation Assay for Inhibitors of HIV-1 Budding by Blocking the Interaction of PTAP/TSG101: Sytravon Library Screen. 44,000 tested, under 10 active. Potency, µM (doses to about 115 µM), hits mostly inhibitors. Fluorescence polarization, FITC-PTAP peptide/Tsg101, 20 min. Tumor susceptibility gene 101 protein (Homo sapiens), Q99816
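qHTS FP binding, 20 min r.t.: 10 uM Tsg101 domain + 50 nM FITC-PTAP peptide, pH 7.5 HEPES buffer with TCEP and EDTA.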
GALC G270D up: A Novel Cell-Based Assay to Identify Small Molecules for B -Galactocerebrosidase. P54803. 145M-Twi-hGALC-G270D cells (Twitcher mouse brain line with human GALC G270D), HMU-beta-Gal fluorescence, 48 h. Potency, µM (top dose mostly 57.5 µM), hits mostly activators. actives 0.1% (n = 45,000); note: nearly all actives have a fitted effect of over 65% in size
Target sequence (P54803 whole entry G286D): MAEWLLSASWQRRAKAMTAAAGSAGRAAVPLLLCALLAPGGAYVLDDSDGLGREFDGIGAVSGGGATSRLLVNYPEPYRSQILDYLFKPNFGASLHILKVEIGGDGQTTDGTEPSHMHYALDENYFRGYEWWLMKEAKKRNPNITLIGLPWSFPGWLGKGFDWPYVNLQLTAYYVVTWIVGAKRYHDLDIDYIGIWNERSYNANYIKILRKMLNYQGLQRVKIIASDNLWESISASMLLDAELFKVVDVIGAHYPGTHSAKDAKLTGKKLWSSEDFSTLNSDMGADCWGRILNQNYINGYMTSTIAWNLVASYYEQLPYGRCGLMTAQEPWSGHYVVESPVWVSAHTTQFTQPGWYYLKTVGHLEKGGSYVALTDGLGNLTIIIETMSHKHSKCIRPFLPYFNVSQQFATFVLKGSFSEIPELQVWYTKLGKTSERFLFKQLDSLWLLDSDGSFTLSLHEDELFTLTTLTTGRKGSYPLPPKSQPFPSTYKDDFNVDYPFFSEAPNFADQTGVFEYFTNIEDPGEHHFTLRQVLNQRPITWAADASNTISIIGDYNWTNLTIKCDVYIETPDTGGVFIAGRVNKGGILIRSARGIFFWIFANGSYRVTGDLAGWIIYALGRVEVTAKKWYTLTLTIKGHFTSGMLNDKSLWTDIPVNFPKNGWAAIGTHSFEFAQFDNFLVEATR
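Brain-derived Twitcher mouse 145M-Twi cells stably expressing human GALC-G270D or wild-type GALC, treated live, then residual GALC activity read by fluorescence of HMU-b-Gal substrate (0.1 mM final) in citrate-phosphate buffer pH 5.2 with sodium taurocholate. Signal increase indicates enhancement.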
Large screens that a line does not name were inactive. Shown are actives, neighbours in structure and some others; about 2.9% of the full set was active somewhere. Unless noted, calls come from the whole dose curve; as a rule, active = well fitted curve in the direction sought with a large enough effect; inconclusive = small, poorly fitted or top-dose-only effect, or another doubt; inactive = no such curve, though single readings can be large; an effect the other way counts as inactive or inconclusive.

COc1ccc(-c2nc(SCC(=O)NCc3nc4ccccc4n3C)n3[nH]c(=O)cc3n2)cc1	none (no result: GALC G270D up)
CC(C)CCNc1ncnc2c1cnn2-c1cccc(Cl)c1	DRV1 agonist 92
CCNc1nc(NCc2ccc(F)cc2)c2cnn(C)c2n1	DRV1 agonist 72
Cc1ccc(-n2ccnc(NCCc3ccc(S(N)(=O)=O)cc3)c2=O)cc1C	DRV1 agonist 95
Cc1ccc(CNC(=O)c2cccc(NC(=O)N3CCSc4ncccc43)c2)cc1	DRV1 agonist 92
Oc1cccc(Nc2ncnc3sc4c(c23)CCCC4)c1	DRV1 agonist 66
O=C(CCCCCn1c(=O)[nH]c2ccccc2c1=O)N1CCN(c2cccc(C(F)(F)F)c2)CC1	none
CCCCCn1c(=O)[nH]c2cc(C(=O)N3CCN(c4ccccc4)CC3)ccc2c1=O	none
O=C(Nc1ccccc1F)c1ccc(Cn2nc(N3CCN(c4ccccc4)CC3)ccc2=O)o1	DRV1 agonist 90
Cc1cc(-n2ccnc(NCCc3ccc(S(N)(=O)=O)cc3)c2=O)ccc1Br	DRV1 agonist 120
O=C(/C=C/c1ccco1)Nc1ccc(Cl)c(-c2nc3cc(Cl)ccc3o2)c1	none
NC[C@H]1O[C@H](O[C@H]2[C@H](O[C@@H]3O[C@H](CO)[C@@H](O)[C@H]3O)C(O)[C@H](N)C[C@@H]2N)[C@H](N)[C@@H](O)[C@@H]1O (some centres undefined)	none (no result: B2AR arrestin ag, TSG101-PTAP inh)
CN1CCCCC1CCN1c2ccccc2Sc2ccc(S(C)=O)cc21 (centres undefined)	DRV1 agonist 64 (no result: B2AR arrestin ag, TSG101-PTAP inh)
COc1ccc(-n2ccnc(NCc3ccc(C)cc3)c2=O)cc1OC	DRV1 agonist 65
O=C(CSc1ncc(S(=O)(=O)c2ccc(Cl)cc2)c(=O)[nH]1)Nc1cccc(C(F)(F)F)c1	DRV1 agonist 113
CCN1CCc2c(sc(-n3cccc3)c2C(CCC(C)C)NC(=O)NCCC(=O)OC)C1 (centres undefined)	none
Clc1cccc(-n2ncc3c(NCCC4=CCCCC4)ncnc32)c1	none
O=C(c1ccc2c(c1)CCN2S(=O)(=O)c1ccccc1)N1CCN(c2cccc(Cl)c2)CC1	none
CNC(=O)c1ccccc1Sc1ccc2c(/C=C/c3ccccn3)n[nH]c2c1	DRV1 agonist inconclusive (no result: B2AR arrestin ag, TSG101-PTAP inh)
CCN(CC)c1cc2c(cc1F)c(=O)c(S(=O)(=O)c1cc(C)ccc1C)cn2Cc1ccccc1	none
CN(C)CCNc1ncnc2c1cnn2-c1cccc(Cl)c1	DRV1 agonist 87
Clc1cccc(-n2ncc3c(NCCCN4CCOCC4)ncnc32)c1	DRV1 agonist 85
C[C@H]1O[C@@H](O[C@H]2CC[C@@]3(C)[C@H](CC[C@@H]4[C@@H]3C[C@@H](O)[C@]3(C)[C@@H](C5=CC(=O)OC5)CC[C@]43O)C2)C[C@H](O)[C@@H]1O[C@H]1C[C@H](O)[C@H](O[C@H]2C[C@H](O)[C@H](O[C@@H]3O[C@H](CO)[C@@H](O)[C@H](O)[C@H]3O)[C@@H](C)O2)[C@@H](C)O1	DRV1 agonist 76 (no result: B2AR arrestin ag, TSG101-PTAP inh)
CSc1ccc(CNC(=O)Cn2nc(N3CCN(c4ccccc4)CC3)ccc2=O)cc1	DRV1 agonist 95
CN1CCc2c(sc3c2C(=O)NC(c2ccc(OC(=O)c4ccc(C(C)(C)C)cc4)cc2)N3)C1 (centres undefined)	DRV1 agonist 65
COc1cc2[nH]c(=O)n(CCCCCC(=O)N3CCN(c4cccc(C(F)(F)F)c4)CC3)c(=O)c2cc1OC	DRV1 agonist 63
Clc1cccc(-n2ncc3c(NCCCc4ccccc4)ncnc32)c1	DRV1 agonist inconclusive
Cc1ccc(-n2ncc3c(NCCCN4CCOCC4)ncnc32)cc1Cl	none
COc1ccc(NC(=O)c2c(NC(=O)c3ccncc3)sc3c2CCC(C(C)(C)C)C3)cc1 (centres undefined)	DRV1 agonist 66
COc1ccc(NC(=O)c2ncn(-c3ccccc3)n2)cc1Cl	none
CC(C)(C)c1ccc(S(=O)(=O)c2cnc(SCC(=O)Nc3ccc(F)c(Cl)c3)[nH]c2=O)cc1	none
CN(C)CCN1CCN(c2cccc(Cl)c2)C1=O	none (no result: B2AR arrestin ag, TSG101-PTAP inh)
CC(C)C[C@H](NC(=O)[C@H](Cc1ccccc1)NC(=O)c1cnccn1)B(O)O	DRV1 agonist inconclusive (no result: B2AR arrestin ag, TSG101-PTAP inh)
Cc1ccc(-c2csc(=Nc3ccccc3)n2CCCO)cc1	DRV1 agonist 86
CCN1CCC(N(Cc2ccc3c(c2)OCO3)C(=O)Nc2ccc(Br)c(C)c2)CC1	DRV1 agonist 80
C=C1C[C@@]23CC[C@H]4[C@@](C)(CCC[C@@]4(C)C(=O)OC4OC(CO)C(O)C(O)C4O)[C@@H]2CC[C@]1(OC1OC(CO)C(O)C(O)C1OC1OC(CO)C(O)C(O)C1O)C3 (some centres undefined)	none (no result: B2AR arrestin ag, TSG101-PTAP inh, GALC G270D up)
Cc1ccc(-n2ccnc(NCCc3ccc(S(N)(=O)=O)cc3)c2=O)c(C)c1	DRV1 agonist 81
CCc1ccccc1Nc1ncnc2c1cnn2-c1ccc(Cl)cc1	DRV1 agonist 73
Cc1cn2c(=O)c(S(=O)(=O)NCc3ccccc3Cl)c(C)nc2s1	none
CCOC(=O)c1c(N)n(-c2cccc(OC)c2)c2nc3ccccc3nc12	GALC G270D up 4µM
CN1CCN(CCCN2c3ccccc3Sc3ccc(Cl)cc32)CC1	none (no result: B2AR arrestin ag, TSG101-PTAP inh)
CC(C)(C)C1CCc2c(sc(NC(=O)Cn3nnc(-c4ccccc4Cl)n3)c2C#N)C1 (centres undefined)	DRV1 agonist 89
O=C(Cn1nc(N2CCN(c3ccccc3)CC2)ccc1=O)NCc1cccc(Cl)c1	DRV1 agonist 121
CCN1CCC(N(Cc2ccc3c(c2)OCO3)C(=O)Nc2cccc(C)c2C)CC1	none
CCOc1cc(S(=O)(=O)NCCc2c(C)[nH]c3ccc(C)cc23)ccc1F	none
c1ccc(C(O[C@H]2CCCN(CCc3ccc4c(c3)OCO4)C2)c2ccccc2)cc1	none (no result: B2AR arrestin ag, TSG101-PTAP inh)
CCS(=O)(=O)N1CCc2cc(C(=O)N3CCN(c4cccc(C(F)(F)F)c4)CC3)ccc21	DRV1 agonist 65
CC(C)c1ccc(S(=O)(=O)c2cnc(SCC(=O)Nc3cccc(C(F)(F)F)c3)nc2N)cc1	DRV1 agonist 76
Cn1cc(-c2cc3n(n2)CCC(=O)N3CCCC(=O)NCc2ccccc2Cl)c2ccccc21	none
CCCCCn1c(=O)[nH]c2cc(C(=O)N3CCN(c4cccc(C(F)(F)F)c4)CC3)ccc2c1=O	DRV1 agonist 61
Cc1ccc(CNC(=O)Cn2nc(N3CCN(c4ccccc4)CC3)ccc2=O)cc1	none
O=C(O)Cn1c(=O)n(Cc2ccc(Br)cc2F)c(=O)c2ccc(Cl)cc21	none (no result: B2AR arrestin ag, TSG101-PTAP inh)
C/C(=N\O)[C@@H](C)NCC(C)(C)CN[C@H](C)/C(C)=N/O	DRV1 agonist 118 (no result: B2AR arrestin ag, TSG101-PTAP inh)
